A selection: hits, their analogues and other compounds. The true share with any hit is near 20%.
Shiga inhibitor: inhibitors of Shiga toxin in Vero cells | Vero cells, Shiga toxin protein synthesis inhibition reporter | inhibition, % at 38.7 µM | actives 9.2% (n = 290,000) | AID 2315; in the data active = inhibition mostly above about 28%, no sharp cut-off; inactive = mostly below about 43%; note: 0% is about no effect
Pf growth 48h: inhibits P. falciparum growth in the first generation, 48 h. P. falciparum luciferase growth in erythrocytes, 48 h. Potency, µM (series often up to 28.7 µM), for inactives: at the highest dose activity change, negative = inhibition, hits mostly inhibitors. actives 5.9% (n = 310,000); note: potency is the fitted concentration of half-maximal effect; % is set by controls: 0 for no effect and ±100 for the full control effect
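Firefly luciferase activity from engineered P. falciparum reports growth; inhibitors lower the luminescent signal. Cultures contained 2% hematocrit erythrocytes at 0.1% final parasitemia.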
HCMV inh: inhibitors of human cytomegalovirus; HFF cells, HCMV-luciferase reporter, 72 h; active compounds read low; activity change, negative = inhibition, % at 57.5 µM; actives 4.5% (n = 410,000); AID 1259415; in the data active = activity change below about -60%; inconclusive = no clear call, values can overlap the other calls; inactive = above about -39%; note: % is set by controls: 0 for no effect and ±100 for the full control effect
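Human foreskin fibroblasts infected with luciferase-reporter HCMV at MOI 1 PFU/cell, compounds at two doses. Luciferase measured 72 h post infection; normalized to buffer-only basal and Salinomycin (10uM) controls.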
Pf growth 96h: P. falciparum growth inhibition at 96 hours. P. falciparum luciferase reporter growth, 96 h. Potency, µM (doses to about 28.7 µM), inactives show top-dose activity change, negative = inhibition, actives largely listed as inhibitors. actives 6.9% (n = 320,000); note: potency is the fitted concentration of half-maximal effect; % is set by controls: 0 for no effect and ±100 for the full control effect
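Parasite growth measured via integrated firefly luciferase reporter in P. falciparum. Infected erythrocytes at 2% hematocrit, 0.05% parasitemia final were treated 96 hours at 37 C under 5% CO2, and luminescence was read.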
CHX counter: counter-screen for Shiga toxin inhibitors: cycloheximide protein synthesis inhibition; max response, %; cell reporter, cycloheximide protein synthesis inhibition counterscreen; actives 12% (n = 300,000); in the data active = max response mostly above about 13%, no sharp cut-off; inactive = mostly below about 14%; note: read at 38.3 µM for the half of the compounds with a filed dose; 0% is about no effect
* = called active by the depositor; i = inactive; ? = inconclusive; nt = not tested or not shown. Unless noted, calls come from the whole dose curve; as a rule, active = well fitted inhibition curve with a large enough effect; inconclusive = small, poorly fitted or top-dose-only effect, or another doubt; inactive = no such curve, though single readings can be large or run the other way.

SMILES	Shiga inhibitor	Pf growth 48h	HCMV inh	Pf growth 96h	CHX counter
Cc1ccc(C)c(S(=O)(=O)N2CCCOC2CNC(=O)C(=O)NCc2ccccc2)c1 (configuration not stated)	-11.2	?	-28.5	-20.6%	-3.4
Cc1sc(NC(=O)Cc2ccc3c(c2)OCO3)nc1-c1ccc2c(c1)CCN2C(=O)c1ccccc1F	15.5	-14.5%	-30.3	-0.6%	10.7
O=S(=O)(NCc1ccncc1)c1ccc(Br)s1	11.0	18.0%	-61.0*	nt	6.9
CCc1nc2ccc(C(=O)Nc3ccc(C(N)=O)cc3)cn2c1N(CCC(C)C)CCN(C)C	nt	nt	10.1	nt	nt
Cn1cc(S(=O)(=O)c2cccc(Cl)c2)c(=O)c2cc(F)c(N3CCN(c4ccc(F)cc4)CC3)cc21	nt	nt	-39.7	nt	nt
COc1cccc(NC(=O)CSc2nc3ccccc3c(=O)n2CCCC(=O)NCC2CCCO2)c1 (configuration not stated)	2.0	?	-5.3	9.28µM*	-2.5
Cc1cc(NC(=O)C(=O)c2cn(C)c3ccccc23)no1	42.4	48.7%	1.7	-8.2%	18.4*
COc1ccc(/C=N/NC(=O)c2ccc3nc[nH]c3c2)c(OC)c1	-3.5	1.4%	-27.8	13.3%	-0.4
COc1ccc(Nc2nc(-c3cccs3)nc3ccccc23)cc1	12.4	-14.1%	-102.5*	0.0%	7.4
COc1cc(OC)cc(-c2nc3nc(C)c(CCC(=O)Nc4cc(C)cc(C)c4)c(C)n3n2)c1	nt	nt	13.4	nt	nt
COc1ccc(CN2CCCC(C(=O)c3cccc(Cl)c3)C2)cc1 (configuration not stated)	-9.9	25.7%	-14.0	0.0%	-0.2
COc1ccc(C)cc1NC(=S)N1CCN(c2ccccn2)CC1	62.3*	24.5%	-19.7	1.04µM*	35.3*
COc1ccccc1NC(=O)c1ccc2c(Cl)c3c(nc2c1)CCCC3	nt	nt	-9.3	nt	nt
O=C(Nc1ccc(-c2nc3ccccc3o2)cc1)c1cccnc1	114.8*	126.5%	28.0	112.3%	43.8*
CC1=C(/C=C/C(C)=N\NC(=O)c2ccncc2)C(C)(C)CCC1	-10.7	13.1µM*	?	47.5%	13.0*
O=C(O)c1ccccc1C(=O)OCc1ccccc1	16.9	31.7%	89.7	74.1%	5.0
O=C(CN1CCC(c2nc3ccccc3s2)CC1)NCc1cccs1	33.3*	-14.2%	-94.5*	?	26.2*
O=C(O)c1ccc(-c2ccc(/C=N/Nc3ccc([N+](=O)[O-])cc3)o2)cc1	92.4*	-16.6%	116.7	-7.0%	15.9*
CCNc1c(NC(=O)c2cc(OCC)c(OCC)c(OCC)c2)c(=O)oc2ccccc12	nt	nt	2.8	nt	nt
Cc1ccccc1CN1CCN(Cc2ccccc2C(F)(F)F)CC1	-12.1	nt	-10.7	1.8%	-2.6
O=C(CSc1nncc2ccccc12)Nc1ccc(C(=O)O)cc1	6.1	18.7%	-4.8	?	21.5*
COc1ccc(NC(=S)N2CCN(C(=O)c3ccco3)CC2)cc1OC	6.5	-0.9%	9.5	?	-2.1
O=C(NC(=S)NCCc1ccccc1)c1ccccc1F	94.4*	48.3%	9.2	-10.2%	41.1*
COc1ccc(-c2nc(N/N=C(\C)c3ccc(O)cc3)c3ccccc3n2)cc1	71.5*	?	-19.2	-98.0%	29.0*
O=C(Nc1ccc(Cl)c(Cl)c1)OCCNC(=O)c1cccc(Cl)c1	-7.8	nt	-6.0	7.9%	-4.2
SMILES	Shiga inhibitor	Pf growth 48h	HCMV inh	Pf growth 96h	CHX counter
CC(=O)NCCOC(=O)Nc1ccncc1	-3.7	nt	13.2	-25.1%	-1.2
Oc1c(C(c2ccccc2)N2CCN(Cc3ccccc3)CC2)sc2nc(-c3ccco3)nn12 (configuration not stated)	nt	nt	-18.4	nt	nt
O=C(O)c1ccccc1C(=O)Nc1cccc([N+](=O)[O-])c1	5.0	?	60.8	14.0%	-3.4
COc1ccccc1-c1cc(-c2cc(Cl)ccc2O)n[nH]1	19.7	1.6%	49.6	-0.5%	17.1*
CCN(CC)CCC(O)(c1ccccc1)C1CCCCC1 (configuration not stated)	nt	?	31.7	9.6%	-4.0
O=C(NCc1cccc(F)c1)c1ccc(CS(=O)c2ccccc2Cl)o1 (configuration not stated)	nt	nt	-8.9	nt	nt
CN(C(=O)CSc1ccncc1)C1CCCN(Cc2ccccc2F)C1 (configuration not stated)	-11.8	8.3%	-21.9	12.5%	-5.2

Screens from PubChem.
